Rows were chosen to be rich in hits. Some 9.2% of all compounds tested hit in one or more screens of this group.
FLuc modulator = qHTS profiling assay for firefly luciferase inhibitor/activator using purifed enzyme and Km concentrations of substrates (counterscreen for miR-21 project) | Luciferin 4-monooxygenase (Photinus pyralis), P08659 | purified FLuc, Km substrates, luminescence inhibition | Potency, µM (top dose mostly 57.5 µM), hits mostly inhibitors | actives 6.9% (n = 360,000) | AID 588342, 2011; also: nearly all actives have a fitted effect of over 55% in size
Target sequence (P08659 whole entry, looked up): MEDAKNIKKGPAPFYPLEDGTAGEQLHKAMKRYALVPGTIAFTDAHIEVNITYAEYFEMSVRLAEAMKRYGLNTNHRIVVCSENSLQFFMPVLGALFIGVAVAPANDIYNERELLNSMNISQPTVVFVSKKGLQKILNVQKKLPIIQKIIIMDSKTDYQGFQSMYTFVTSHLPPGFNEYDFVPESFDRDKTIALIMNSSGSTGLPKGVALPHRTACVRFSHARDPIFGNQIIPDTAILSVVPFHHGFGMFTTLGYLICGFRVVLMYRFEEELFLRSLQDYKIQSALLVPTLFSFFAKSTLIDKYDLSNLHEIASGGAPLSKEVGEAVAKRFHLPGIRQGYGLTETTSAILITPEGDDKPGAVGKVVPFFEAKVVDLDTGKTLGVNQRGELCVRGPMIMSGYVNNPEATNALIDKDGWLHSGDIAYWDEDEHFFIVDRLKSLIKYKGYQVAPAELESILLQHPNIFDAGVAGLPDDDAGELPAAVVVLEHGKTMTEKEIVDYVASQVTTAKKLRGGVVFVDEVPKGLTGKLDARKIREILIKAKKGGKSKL
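Biochemical qHTS of compounds, final roughly 60 µM downward over six points, against 10 nM purified firefly luciferase using Km concentrations of substrates (10 uM D-luciferin, 10 uM ATP) in Tris acetate pH 7.5 buffer; luminescence output.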
NPC1 promoter act = qHTS Assay for NPC1 Promoter Activators; Potency, µM (top dose mostly 9.22 µM), most hits filed as activators; actives 2.4% (n = 320,000); AID 485313, 2010; Huh7 NPC1 promoter luciferase reporter, 24 h; also: nearly all actives have a fitted effect of over 60% in size
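Luminescence read-out of NPC1 promoter-driven luciferase in stably transfected Huh7 cells; compounds delivered in DMSO and left 24 h at 37C, 5% CO2, qHTS titration format.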
Rab9 promoter act = qHTS Assay for Rab9 Promoter Activators. Potency, µM (top dose mostly 9.22 µM), usual class: activators. actives 2.8% (n = 320,000). Huh7 Rab9 promoter-luciferase reporter, luminescence, 24 h; also: nearly all actives have a fitted effect of over 60% in size
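Rab9 promoter-driven luciferase in stably transfected Huh7 cells; 1500 cells/well rested 2 h, exposed to compound in DMSO for 24 h at 37 °C, 5% CO2. Luminescence read 10 min after adding luciferase reagent at ambient temperature.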
ELG1 repair inh = qHTS screen for small molecules that inhibit ELG1-dependent DNA repair in human embryonic kidney (HEK293T) cells expressing luciferase-tagged ELG1; HEK293T ELG1-luciferase reporter, luminescence, 16 h; DNA damage induced by 5-fluorouridine; Potency, µM (titrated, usually from 46.1 µM), hits mostly inhibitors; actives 2.3% (n = 330,000); also: nearly all actives have a fitted effect of over 55% in size
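HEK293T cells expressing luciferase-tagged ELG1 (2,000/well) received 5-Fluorouridine plus compound or DMSO for 16 hr at 37 °C. Luciferase was read by ONE-Glo luminescence after 30 min at room temperature.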
ELG1 genotoxic = qHTS screen for small molecules that induce genotoxicity in human embryonic kidney (HEK293T) cells expressing luciferase-tagged ELG1; HEK293T ELG1-luciferase reporter, luminescence, 16 h; Potency, µM (doses to about 46 µM), actives largely listed as activators; actives 1.3% (n = 330,000); also: nearly all actives have a fitted effect of over 60% in size
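HEK293T cells expressing luciferase-tagged ELG1 were treated with compound or DMSO for 16 hr at 37°C. Luciferase activity was then read after 30 min with ONE-Glo at room temperature; rising signal flags genetic stress.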
SMN2 splice up = qHTS Assay for Enhancers of SMN2 Splice Variant Expression | HEK293 SMN2-luciferase splicing reporter, luminescence, 30-36 h | Potency, µM (highest dose often 46.1 µM), hits mostly activators | actives 2.8% (n = 210,000); also: nearly all actives have a fitted effect of over 55% in size
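qHTS luciferase splicing reporter: luminescence rises when SMN2 exon 7 is included in transfected HEK293 cells. Compound exposure lasted 30-36 h at 37C, with 4.5 mM final sodium butyrate as control, followed by a ONE-Glo read.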
Of the large screens only hits and unclear results are named; the others gave an inactive call. Calls follow the shape of the dose curve; as a rule, active = well fitted curve in the direction sought with a large enough effect; inconclusive = small, poorly fitted or top-dose-only effect, or another doubt; inactive = no such curve, though single readings can be large; an effect the other way counts as inactive or inconclusive.

COc1ccccc1CCC(=O)N1CCC(n2nccc2NC(=O)C2CCOC2)CC1 (centres undefined)	none (no result: SMN2 splice up)
COc1ccccc1NC(=O)COc1ccccc1C(=O)c1cnn(-c2ccccc2)c1	FLuc modulator 10.7µM, ELG1 genotoxic inconclusive, SMN2 splice up inconclusive
O=S(=O)(c1ccc(-c2nnc(SCc3ccccc3)o2)cc1)N1CCCC1	ELG1 repair inh inconclusive
O=C(CCNC(=O)c1ccco1)Nc1nc2ccccc2s1	FLuc modulator inconclusive, Rab9 promoter act inconclusive, ELG1 repair inh inconclusive (no result: SMN2 splice up)
CCOC(=O)c1ccc(Nc2nc(N)c3cc(OC)c(OC)cc3n2)cc1	FLuc modulator 7.57µM
COc1ccc(C(=O)NCC(c2cccs2)S(=O)(=O)c2ccc(F)c(C)c2)cc1 (centres undefined)	none (no result: NPC1 promoter act, Rab9 promoter act, ELG1 repair inh, ELG1 genotoxic, SMN2 splice up)
O=C1/C(=C/c2ccco2)CCC1C1CCCC1 (centres undefined)	FLuc modulator 8.5µM, ELG1 repair inh inconclusive, ELG1 genotoxic 23µM
OCC(O)CSc1nc(-c2ccccc2)nc2c1CCC2 (centres undefined)	ELG1 repair inh inconclusive
Cc1cc(=O)[nH]c(SCC(=O)Nc2ncc(S(=O)(=O)c3ccc([N+](=O)[O-])cc3)s2)n1	FLuc modulator inconclusive (no result: SMN2 splice up)
CCOC(=O)c1cc2c(=O)n3ccccc3nc2n(CC2CCCO2)c1=NC(=O)c1cccc(C)c1 (centres undefined)	none (no result: NPC1 promoter act, Rab9 promoter act, ELG1 repair inh, ELG1 genotoxic)
Cc1ccc(NC(=O)CCNC(=O)c2ccc([N+](=O)[O-])cc2)cc1C	none (no result: SMN2 splice up)
CC(C)(C)C(=O)Nc1cccc(-c2cn3cccnc3n2)c1	none (no result: NPC1 promoter act, Rab9 promoter act, ELG1 repair inh, ELG1 genotoxic, SMN2 splice up)
CC(C)(C)N=C1NN=C(c2ccc(Cl)cc2)CS1	FLuc modulator 2.7µM, NPC1 promoter act 0.79µM, Rab9 promoter act 0.63µM, ELG1 repair inh inconclusive, ELG1 genotoxic inconclusive (no result: SMN2 splice up)
C/C=C/c1ccc(OCC(=O)Nc2cc(OC)c(OC)c(OC)c2)c(OC)c1	ELG1 repair inh 15µM
Cn1c(OCc2cccnc2)nc2c1c(=O)n(Cc1ccc(Br)cc1)c(=O)n2C	ELG1 repair inh 16µM
Cc1ccc2nc(-c3ccc(NC(=O)COC(=O)c4ccc(Br)o4)cc3)sc2c1	FLuc modulator 3.38µM, NPC1 promoter act 0.794µM, Rab9 promoter act 0.398µM, ELG1 repair inh inconclusive, ELG1 genotoxic 1.16µM, SMN2 splice up 0.501µM
COc1ccc2sc(NC(=O)c3ccco3)nc2c1	FLuc modulator 0.76µM, NPC1 promoter act 0.5µM, Rab9 promoter act 0.35µM, ELG1 repair inh inconclusive, ELG1 genotoxic inconclusive, SMN2 splice up inconclusive
C#CCSc1nnc(-c2ccc(C)cc2)o1	FLuc modulator 7.6µM, NPC1 promoter act 3.5µM, Rab9 promoter act 2.2µM, ELG1 repair inh inconclusive, ELG1 genotoxic 23µM, SMN2 splice up 13µM
O=C(CCNC(=O)c1ccccc1Cl)Nc1nc(-c2ccccc2Cl)cs1	FLuc modulator 17µM, ELG1 repair inh inconclusive
COc1ccc(OC)c(C2=NNC(=NCc3ccc4c(c3)OCO4)SC2)c1	none
CCOc1ccc(CN2CCC(n3nccc3NC(=O)c3ccccc3OC)CC2)cc1	none (no result: SMN2 splice up)
CC(NC(=O)C1CCN(C(=O)c2ccc(-n3ccc4ccccc43)s2)CC1)c1ccccc1 (centres undefined)	FLuc modulator 13µM (no result: NPC1 promoter act, Rab9 promoter act, ELG1 repair inh, ELG1 genotoxic, SMN2 splice up)
Cc1ccc(NC(=O)c2ccco2)c([N+](=O)[O-])c1	FLuc modulator inconclusive, NPC1 promoter act 2.8µM, Rab9 promoter act 2.8µM, ELG1 repair inh inconclusive, ELG1 genotoxic inconclusive, SMN2 splice up 22µM
CCn1c(SCC(=O)N/N=C/C=C/c2ccco2)nnc1-c1ccccc1	FLuc modulator inconclusive
CCCc1ccc(-c2cc(C(=O)N3CCN(c4ccccn4)CC3)c3ccccc3n2)cc1	FLuc modulator 0.107µM, NPC1 promoter act inconclusive, Rab9 promoter act inconclusive, ELG1 repair inh inconclusive, ELG1 genotoxic inconclusive (no result: SMN2 splice up)
Cc1cc(C)c(C#N)c(SCc2nnc(-c3ccccc3)o2)n1	FLuc modulator 3µM, ELG1 repair inh inconclusive, ELG1 genotoxic inconclusive
Cc1cccc2nc(CSc3nnc4ccccn34)cn12	FLuc modulator 11µM, SMN2 splice up inconclusive (no result: NPC1 promoter act, Rab9 promoter act, ELG1 repair inh, ELG1 genotoxic)
COC(=O)Cc1ccc(NC(=S)N2CCCC(C)C2)cc1 (centres undefined)	FLuc modulator 1.5µM, Rab9 promoter act inconclusive, ELG1 repair inh inconclusive, ELG1 genotoxic inconclusive, SMN2 splice up inconclusive
CCCN(C(=O)CSc1nnnn1-c1ccccc1OC)C1CCS(=O)(=O)C1 (centres undefined)	none (no result: SMN2 splice up)
CCC(=O)Oc1ccc(C(=O)Nc2ccc3c(c2)OCO3)cc1	FLuc modulator 5.4µM, NPC1 promoter act 2.2µM, Rab9 promoter act 4.5µM, ELG1 repair inh inconclusive, ELG1 genotoxic inconclusive, SMN2 splice up 16µM
O=c1c2ccc(Cl)cc2[nH]c(=S)n1CCC1=CCCCC1	ELG1 repair inh inconclusive
O=C(CCNC(=O)c1ccc([N+](=O)[O-])cc1)Nc1ccc(F)c(F)c1F	none (no result: SMN2 splice up)
O=C(Nc1c2c(nn1-c1ccc(F)cc1)CS(=O)C2)c1ccc(S(=O)(=O)N2CCOCC2)cc1 (centres undefined)	none
Oc1ccccc1/C=N/NC(=S)NC1CC2CC1C1C=CCC21 (centres undefined)	FLuc modulator 5.4µM, Rab9 promoter act inconclusive, ELG1 repair inh inconclusive, ELG1 genotoxic inconclusive (no result: SMN2 splice up)
Cc1ccc(CSc2ccc(C(=O)N3CCOCC3)cc2[N+](=O)[O-])cc1	none
C/C=C/c1c(F)c(F)c(Oc2ccc(C(=O)O)cc2)c(F)c1F	none
COc1ccc(Cn2c(C3CC3)nc3ccc(NC(C)=O)cc3c2=O)cc1	FLuc modulator 10.7µM, NPC1 promoter act 2.24µM, Rab9 promoter act 1.58µM, ELG1 repair inh inconclusive, ELG1 genotoxic inconclusive, SMN2 splice up 11.2µM
COc1ccccc1NC(=O)C1CCCN(c2ncnc3onc(-c4ccc(F)cc4)c23)C1 (centres undefined)	none (no result: NPC1 promoter act, Rab9 promoter act, ELG1 repair inh, ELG1 genotoxic, SMN2 splice up)
